One assay relates to Klebsiella pneumoniae. To be noted: Concentration 20 uM; ASSAY_TEST Inhibition of Bacterial Growth; detection method Absorption (OD600); MEDIA CAMHB; plate type 384well; NBS; CORNING #3640; time 18 hr.
Another assay concerns Candida albicans. The settings on record: 20 µM.
A further assay deals with Cryptococcus neoformans. To be noted: Concentration 20 uM; ASSAY_TEST Inhibition of Fungal Growth; detection method Resazurin; Absorption (OD600-OD570); plate type 384well; NBS; CORNING #3640.

Each structure is given as a SMILES string. Entries with a potency or affinity are not part of this list.

As usually defined, the Inhibition is the relative decrease from the control value, in per cent. Take `CC(=O)OCC(=O)[C@@]1(O)CC[C@H]2[C@@H]3CCC4=CC(=O)CC[C@]4(C)[C@H]3C(=O)C[C@@]21C` [CORTISONE ACETATE]: the results for the Inhibition in the assay on Klebsiella pneumoniae, in the assay with Candida albicans and in the assay with Cryptococcus neoformans were 12.5%, 1.99% and -0.31%, respectively.

With `CC1Cc2ccccc2N1NC(=O)c1ccc(Cl)c(S(N)(=O)=O)c1` (stereo not given) [INDAPAMIDE], the Inhibition with Klebsiella pneumoniae was 9.63%; in the assay with Candida albicans, -0.23%; in the assay with Cryptococcus neoformans it was -0.18%.

As for `CCC(=C(c1ccccc1)c1ccc(OCCN(C)C)cc1)c1ccccc1`, the Inhibition in the assay on Klebsiella pneumoniae is 0.16%; in the assay on Candida albicans, 5.96%; with Cryptococcus neoformans, 1.89%.

In the case of `CC(CCCCC(=O)Nc1ccc(C(F)(F)F)cc1)NCCc1c[nH]cn1.O=C(O)/C=C\C(=O)O.O=C(O)/C=C\C(=O)O` (stereo not given), the Inhibition in the assay on Klebsiella pneumoniae was 6.44%; with Candida albicans, 2.76%; in the assay with Cryptococcus neoformans, -4.87%.

Take `O=C1c2c(O)cc(O)cc2O[C@H](c2ccc(O)c(O)c2)[C@H]1O` [(+)-TAXIFOLIN]: the Inhibition in the assay with Klebsiella pneumoniae is 12.56%; in the assay on Candida albicans, 3.72%; in the assay on Cryptococcus neoformans, -3.68%.

In the case of `C[C@]12CCC(=O)C=C1CC[C@@H]1[C@@H]2[C@@H](O)C[C@@]2(C)[C@H]1CC[C@]2(O)C(=O)CO` [HYDROCORTISONE], the Inhibition with Klebsiella pneumoniae is 5.06%; in the assay with Candida albicans it was 1.65%; with Cryptococcus neoformans, -3.64%.

Consider `Cl.Cn1c(NCCN(CCO)CCCc2ccc([N+](=O)[O-])cc2)cc(=O)n(C)c1=O`, for which the figures for the Inhibition in the assay with Klebsiella pneumoniae, in the assay on Candida albicans and in the assay with Cryptococcus neoformans were 3.03%, 4.73% and -1.07%, respectively.

Regarding `CN(C)CCCN1c2ccccc2CCc2ccc(Cl)cc21.Cl` [CLOMIPRAMINE HYDROCHLORIDE], the Inhibition was 18.4% in the assay on Klebsiella pneumoniae, 2.36% with Candida albicans and -9.01% in the assay on Cryptococcus neoformans.

In the case of `CCN(CC)CCOc1ccc(C(=C(Cl)c2ccccc2)c2ccccc2)cc1.O=C(O)CC(O)(CC(=O)O)C(=O)O` [CLOMIPHENE CITRATE], the results for the Inhibition with Klebsiella pneumoniae, in the assay on Candida albicans and in the assay on Cryptococcus neoformans were 12.13%, 7.1% and -20.85%, respectively.

As to `CCOc1cc(CC(=O)N[C@@H](CC(C)C)c2ccccc2N2CCCCC2)ccc1C(=O)O` [REPAGLINIDE], the Inhibition in the assay on Klebsiella pneumoniae is 3.14%; with Candida albicans it was 4.01%; in the assay on Cryptococcus neoformans it was -6.91%.

As for `CC(C)Cc1ccc(C(C)C(=O)O)cc1` (stereo not given) [IBUPROFEN], the Inhibition with Klebsiella pneumoniae was -1.68%; in the assay with Candida albicans, 13.3%; in the assay on Cryptococcus neoformans, -3.38%.

For the molecule `Nc1c2c(nc3c1CCC3)CCCC2` [IPIDACRINE], the Inhibition in the assay on Klebsiella pneumoniae is 15%; with Candida albicans it was 3.22%; in the assay on Cryptococcus neoformans, -0.69%.

`C[C@@H]1C[C@H]2[C@@H]3C[C@H](F)C4=CC(=O)C(Cl)=C[C@]4(C)[C@@]3(F)[C@@H](O)C[C@]2(C)[C@@]1(O)C(=O)CO` [HALOMETASONE]: the Inhibition in the assay with Klebsiella pneumoniae was 3.82%; in the assay with Candida albicans, -0.05%; in the assay with Cryptococcus neoformans it was -4.6%.

Take `Br.CN(C)CCCC1(c2ccc(F)cc2)OCc2cc(C#N)ccc21` (stereo not given) [CITALOPRAM HYDROBROMIDE]: the Inhibition in the assay with Klebsiella pneumoniae was 0.36%; in the assay on Candida albicans it was 2.48%; in the assay with Cryptococcus neoformans, -12.2%.

For the molecule `Cl.O=C1c2c(O)ccc(O)c2C(=O)c2c(NCCNCCO)ccc(NCCNCCO)c21`, the Inhibition in the assay with Klebsiella pneumoniae is 7.11%; in the assay with Candida albicans, -4.12%; with Cryptococcus neoformans, 21.29%.

Regarding `Cc1ncc([N+](=O)[O-])n1CCO` [METRONIDAZOLE], the Inhibition in the assay on Klebsiella pneumoniae is 13.91%; with Candida albicans, 1.89%; in the assay with Cryptococcus neoformans it was -8.47%.

Regarding `COc1ccccc1N1CCN(CCCNc2cc(=O)n(C)c(=O)n2C)CC1.Cl` [URAPIDIL HYDROCHLORIDE], the Inhibition was 17.15% in the assay on Klebsiella pneumoniae, 3.19% in the assay on Candida albicans and -6.92% with Cryptococcus neoformans.

With `O=C([O-])Cc1ccccc1Nc1c(Cl)cccc1Cl.[Na+]` [DICLOFENAC SODIUM], the Inhibition in the assay on Candida albicans stood at 5.99%; with Cryptococcus neoformans it was 1.05%.

Regarding `Nc1ccc(O)c(C(=O)O)c1` [MESALAMINE], the Inhibition in the assay with Candida albicans is 1.32%; in the assay on Cryptococcus neoformans it was 3.98%.

Regarding `O=C1CN(/N=C/c2ccc(-c3ccc([N+](=O)[O-])cc3)o2)C(=O)[N-]1.[Na+]` [DANTROLENE SODIUM], the results for the Inhibition in the assay on Klebsiella pneumoniae, with Candida albicans and with Cryptococcus neoformans were 2.98%, 0.63% and 5.43%, respectively.

Consider `CCN(CC)CC1CCCCN1CC(=O)N1c2ccccc2C(=O)Nc2cccnc21` (stereo not given) [OTENZEPAD], for which the Inhibition in the assay with Klebsiella pneumoniae was 12.92%; with Candida albicans, 3.03%; in the assay on Cryptococcus neoformans, 3.45%.

Turning to `NCC(=O)CCC(=O)O` [AMINOLEVULINIC ACID], the Inhibition was 13.51% in the assay with Klebsiella pneumoniae, 0.21% in the assay on Candida albicans and -6.69% in the assay on Cryptococcus neoformans.

Take `NNC(=O)c1ccncc1` [ISONIAZID]: the Inhibition is 6.54% in the assay on Klebsiella pneumoniae, 3.95% in the assay on Candida albicans and -3.6% in the assay with Cryptococcus neoformans.

As to `CC1CC2C3CCC4=CC(=O)C=CC4(C)[C@@]3(Cl)C(O)CC2(C)C1(O)C(=O)CO` (stereo not given in full), the Inhibition with Klebsiella pneumoniae is 12.23%; in the assay with Candida albicans, 3.02%; in the assay with Cryptococcus neoformans, -2.46%.

With `CN1CCC(=C2c3ccccc3C=Cc3ccccc32)CC1.Cl` [CYPROHEPTADINE HYDROCHLORIDE], the Inhibition is 17.49% in the assay on Klebsiella pneumoniae, 3.56% with Candida albicans and -5.58% with Cryptococcus neoformans.

As for `CCCN(CCC)S(=O)(=O)c1ccc(C(=O)O)cc1` [PROBENECID], the Inhibition is reported as 16.52% with Klebsiella pneumoniae and -7.72% with Cryptococcus neoformans.
